hgDAF-12 ag – activates the H. glycines DAF-12 receptor ligand-binding domain. 370,000 compounds, 1.8% hits. HEK293 GAL4-hgDAF12 UAS-luciferase reporter, agonist luminescence; normalized to butyrate control. AID 687014. activation, % at 6.8 µM;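 active = activation above a cutoff set at the mean of all screened compounds plus 3 SD, cut at about 10% in these data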;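 also: 0% = DMSO wells and 100% = sodium butyrate wells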
ssDAF12 agonist – S. stercoralis DAF-12 activation, primary screen | HEK293 ssDAF-12/GRIP1 lit1-tk-luc reporter, luminescence; % of 3 µM dafachronic acid response | activation, % at 6.8 µM | 370,000 compounds, 1% hits;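 active = activation above the mean over all tested compounds plus 3 SD, cut at about 0.9% in these data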;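 also: 0% = DMSO-only wells and 100% = 3 µM delta7-dafachronic acid wells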
AHR act – activators of human aryl hydrocarbon receptor. AHR-responsive luciferase reporter cells, luminescence. activation, % at 5 µM. 320,000 compounds, 2.5% hits; in the data active = activation above about 47%;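 also: 0% = vehicle wells and 100% = reference agonist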
Target sequence (P35869 whole entry, looked up): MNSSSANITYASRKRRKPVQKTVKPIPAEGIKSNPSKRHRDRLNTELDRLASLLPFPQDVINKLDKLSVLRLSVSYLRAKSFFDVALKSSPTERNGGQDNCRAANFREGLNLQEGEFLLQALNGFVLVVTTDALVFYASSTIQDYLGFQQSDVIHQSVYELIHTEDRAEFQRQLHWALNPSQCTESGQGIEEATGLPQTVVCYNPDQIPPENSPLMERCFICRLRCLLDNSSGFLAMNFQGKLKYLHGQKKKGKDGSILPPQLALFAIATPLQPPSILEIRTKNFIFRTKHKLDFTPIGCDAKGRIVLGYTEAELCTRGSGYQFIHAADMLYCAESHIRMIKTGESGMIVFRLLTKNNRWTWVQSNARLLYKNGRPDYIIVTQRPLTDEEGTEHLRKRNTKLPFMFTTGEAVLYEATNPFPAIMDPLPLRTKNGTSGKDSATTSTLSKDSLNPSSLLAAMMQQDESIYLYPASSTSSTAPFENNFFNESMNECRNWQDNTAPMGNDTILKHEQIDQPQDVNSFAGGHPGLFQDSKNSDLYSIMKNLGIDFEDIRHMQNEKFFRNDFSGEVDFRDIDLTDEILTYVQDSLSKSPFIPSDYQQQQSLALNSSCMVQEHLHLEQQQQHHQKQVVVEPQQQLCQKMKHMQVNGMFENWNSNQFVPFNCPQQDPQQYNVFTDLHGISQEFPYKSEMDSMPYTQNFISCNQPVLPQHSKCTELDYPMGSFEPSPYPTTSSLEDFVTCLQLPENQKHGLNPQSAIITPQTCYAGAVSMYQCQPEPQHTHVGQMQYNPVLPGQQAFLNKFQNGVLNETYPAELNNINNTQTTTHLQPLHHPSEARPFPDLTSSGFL
DAX1 inh-1 – DAX1 (NR0B1) inhibition, primary screen | HEK293T StAR-luciferase reporter, SF-1/DAX-1 repression relief | inhibition, % at 6.8 µM | 370,000 compounds, 1.1% hits | AID 652010;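 active = inhibition above the mean over all tested compounds plus 3 SD, cut at about 3.6% in these data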;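 also: 0% = DAX-1 cells with DMSO and 100% = cells lacking DAX-1 with DMSO; higher inhibition means more luminescence from relief of DAX-1 repression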
hcDAF12 agonist – activates DAF-12 receptor from parasite H. contortus. activation, % at 6.8 µM. 370,000 compounds, 1.4% hits. AID 652067. HEK293 hcDAF-12 lit1-tk-luc reporter, luminescence; 0% DMSO, 100% Δ7-dafachronic acid;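 active = activation above the mean of all tested compounds plus 3 SD, cut at about 5.5% in these data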;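 also: 100% = response to 3 µM Δ7-dafachronic acid high control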
DAX1 inh-2 – inhibits human nuclear receptor DAX1. P51843. HEK293 Gal4-DAX1 luciferase reporter, luminescence. inhibition, % at 6.75 µM. 340,000 compounds, 0.99% hits. AID 504766;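 active = inhibition above the mean over all tested compounds plus 3 SD, cut at about 4.2% in these data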;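 also: 0% = DAX1-transfected cells with DMSO and 100% = empty-vector control cells with DMSO; inhibition shows as a rise in luminescence from relieved DAX1 repression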
* = called active by the depositor; nt = no result given. This is a sample that favours compounds with a hit; in the whole collection about 5.7% have one here.

SMILES	hgDAF-12 ag	ssDAF12 agonist	AHR act	DAX1 inh-1	hcDAF12 agonist	DAX1 inh-2
COc1cc(NC(=S)NC2CC(C)(C)NC(C)(C)C2)c(OC)cc1Cl	5	-1	-1	1	0	-2
O=C(N/N=C1\CCc2ccccc21)c1ccccc1O	8	1	3	4.4*	6.1*	0
COc1ccc(-c2cc(C(=O)N/N=C/C(C)=C\c3ccco3)[nH]n2)cc1	0	0	nt	0	3	nt
O=C(O)Cn1cc(/C=C/[N+](=O)[O-])c2ccccc21	3	0.9*	10	1	4	-1
CN(Cc1ccccc1)C(=O)c1ccc(NC(=O)Cc2ccc(NC(=O)C3CCN(C(=O)c4ccccc4)CC3)cc2)cc1	-3	-2	nt	1	-1	0
O=S(=O)(/N=C(/c1ccccc1)N1CCCCCC1)c1ccccc1	-4	-1	3	2	-1	0
O=C(Nc1cccc(S(=O)(=O)N2CCOCC2)c1)c1cnn2c(C(F)F)cc(-c3ccccc3)nc12	-2	-2	7	1	0	5.0*
COc1ccccc1NC(=O)c1sc2nc3n(c(=O)c2c1C)CCC3	4	-1	7	0	0	0
CCN1CCN(C(=O)C2=CC(c3ccc(C)cc3)=NS(=O)(=O)N2C)CC1	1	-1	35	-2	0	4.5*
O=C(Nc1nc(-c2ccccn2)cs1)Nc1ccc(F)cc1F	-4	-2	-1	-1	-5	-2
COc1ccc(C#Cc2c(-c3ccc(OC)cc3)oc3ccc(-c4ccc(OC)cc4)cc23)cc1	0	-1	1	0	-1	0
O=C(NCc1ccccn1)Nc1ccc(Br)cc1Cl	6	-1	1	5.2*	1	2
COc1ccc(NC(=S)NC(=O)/C=C/c2ccco2)cc1	10	-1	18	0	1	4.8*
CC(=O)N1CCN(S(=O)(=O)c2cccc(C(=O)OCC(=O)Nc3c(Cl)cccc3C(F)(F)F)c2)CC1	-3	-1	nt	-2	-1	2
CCC(=O)N1CCN(c2ccc(NC(=O)c3ccc4c(c3)OCCO4)cc2)CC1	2	-2	-4	0	-1	-1
CCOc1ncccc1C(=O)Nc1cccc(S(=O)(=O)N2CCCCC2)c1	4	-1	2	-1	-2	0
C[N+]1(CCC(=O)c2ccccc2)CCCCC1	-3	1.7*	3	0	-1	1
CC(=O)Nc1ccc(-c2csc(Nc3cccc(C)n3)n2)cc1	11*	0	nt	2	1	3
COc1ccc(Nc2cc(C)nc3nc(C)nn23)c(OC)c1	-2	-1	12	0	-1	5.1*
CCC1=C2CC[C@H]3C(=O)N(CC)C(=O)[C@H]3[C@H]2[C@@]2(Cc3ccccc3)C(=O)N(Cc3ccccc3)C(=O)N2C1=O	1	0	0	0	0	2
Cc1cc(/C=C2\NC(=O)NC2=O)c(C)n1-c1cccnc1	-2	0	100*	-1	-2	nt
CCOC(=O)c1cc2cc3ccccc3cc2[nH]1	9	1.0*	3	1	4	2
CCCOc1ccc(-c2nnc(-c3ccncc3)o2)cc1	11*	-1	6	1	1	3
CC(=O)Nc1ccc(C(=O)CSc2cc(C)c3cccc(C)c3n2)cc1	-2	-1	66*	0	0	-1
O=C(Nc1ccc2c(c1)OCO2)C1CCCN(S(=O)(=O)c2cccs2)C1 (centres undefined)	nt	nt	66*	nt	nt	0
SMILES	hgDAF-12 ag	ssDAF12 agonist	AHR act	DAX1 inh-1	hcDAF12 agonist	DAX1 inh-2
CN1CCN(C(=S)Nc2cc([N+](=O)[O-])ccc2Cl)CC1	3	-1	0	0	0	5.3*
O=C(NC(=S)NNC(=O)c1cccs1)c1ccccc1	4	0	52*	1	4	1
O=C(NCc1nnc2c(C(F)(F)F)cc(Cl)cn12)c1ccc2c(c1)OCO2	2	-1	52*	-1	-2	0
CCCCOc1ccc(-n2nc(C)cc2C)nn1	3	-1	5	2	2	4.7*
Cc1cccc2c1cnn2C(=O)Nc1ccccc1Br	-1	0	11	0	4	0
Cc1ccsc1C(=O)N(Cc1nnc(-c2ccccc2Cl)o1)C1CC1	0	-1	-1	0	-1	0
O=C(Nc1ccccc1N1CCN(C(=O)c2ccc(Cl)cc2)CC1)c1ccc([N+](=O)[O-])o1	nt	nt	0	nt	nt	-1
O=C(NCCc1ccccc1)c1ccc2nccnc2c1	11*	0	-5	4.2*	5	-1
CC(=O)NCc1ccc(-c2csc(-c3cccs3)n2)cc1	12*	-1	-5	0	3	0
CCC(=O)NC(Cc1ccccc1)c1nc2ccccc2[nH]1 (centres undefined)	-3	0	nt	0	1	4.2*
CN1CCN(S(=O)(=O)c2ccc(N3CCN(S(=O)(=O)/C=C/c4ccccc4)CC3)nc2)CC1	1	-1	5	-1	1	-1
COc1nnc(-c2ccc(N3CCOCC3)c(NC(=O)c3ccccc3)c2)c2ccccc12	1	-2	1	0	-1	-1
O=c1[nH]c(=O)n([C@H]2C[C@H](O)[C@@H](CO)O2)cc1F	-8	-1	-2	-5	-2	-3
Cc1ccc2oc(=O)c3cc(C(=O)NCc4ccco4)sc3c2c1	-2	-2	-1	-1	2	6.1*
CC(C)(C)c1cc[n+](-c2[nH]c(=O)sc2/C=N/N=C(\[O-])c2cccnc2)cc1	0	-1	2	1	3	1
COc1ccccc1C(=O)Nc1nc2cc3c(cc2s1)OCO3	12*	0	44	2	4	4
O=C(NCCCCC(NC(=O)C1CCCCC1)C(=O)O)c1ccccc1 (centres undefined)	-2	-1	1	1	0	1
COc1ccc(-c2csc(NC(=O)/C(N=Nc3ccccc3)=C(\C)O)n2)cc1	nt	nt	48*	nt	nt	nt
Cc1cc(N)n2ncc(-c3ccc(F)cc3)c2n1	9	-1	45	2	1	-1
CC1CCC/C(=N\NC(=S)Nc2ccccc2)C1 (centres undefined)	2	-1	22	0	4	1
Cc1c(C(=O)NC(C)c2ccccn2)oc2c(Cl)cccc12 (centres undefined)	-1	0	nt	-1	5	-2
Cc1cc(Nc2ccc(C)c(Cl)c2)nc(N2CCOCC2)n1	-1	-1	14	0	-2	nt
O=C(N/C(=C/c1ccc2c(c1)OCO2)C(=O)N1CCOCC1)c1cccs1	1	-2	0	0	-1	1
Cc1ccc(-c2cc(=O)c3cc(F)ccc3[nH]2)cc1	4	-1	22	1	1	3
COc1cc(/C=N/Nc2nncn2N)ccc1OCc1c(C)no[n+]1[O-]	-11	-2	3	-3	-2	-1

Compound activity deposited in PubChem by The Scripps Research Institute Molecular Screening Center.
